Compounds without any hit were thinned out: in the full panel of roughly 83,000, 20% have a hit.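 Values shown are percent growth following 48 h exposure of cells in 96-well plates to a single concentration of compound; below 10 was considered active.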 Active and inactive are the calls of the source.
Key:
Experiment in all cases: NCI-60 one-dose screen, 48 h (100 = growth as untreated, 0 = no growth, -100 = all killed)
Conditions in all cases: 10 µM unless noted
NCI-H23 lung = tested on: NCI-H23 lung
NCI-H226 lung = tested on: NCI-H226 lung
NCI-H322M lung = tested on: NCI-H322M lung
HOP-62 NSCLC = tested on: HOP-62 NSCLC
NCI-H460 lung = tested on: NCI-H460 lung
HOP-92 NSCLC = tested on: HOP-92 NSCLC
NCI-H522 lung = tested on: NCI-H522 lung
A549/ATCC NSCLC = tested on: A549/ATCC NSCLC
786-0 renal = tested on: 786-0 renal
COLO 205 colon = tested on: COLO 205 colon

Measured: growth

CC(O)CN1CCCCC1 (stereo not given)
inactive: NCI-H23 lung 100% | NCI-H226 lung 106% | NCI-H322M lung 111% | HOP-62 NSCLC 122% | NCI-H460 lung 104% | HOP-92 NSCLC 111% | NCI-H522 lung 88.8% | A549/ATCC NSCLC 105% | 786-0 renal 105% | COLO 205 colon 111%

COc1cc(C2NN=C3c4ccccc4CCC32)cc(OC)c1OC (stereo not given)
inactive: NCI-H23 lung 73.4% | NCI-H226 lung 62.6% | NCI-H322M lung 88% | HOP-62 NSCLC 82.3% | NCI-H460 lung 91.3% | HOP-92 NSCLC 62.4% | NCI-H522 lung 81.2% | A549/ATCC NSCLC 42% | 786-0 renal 93.9% | COLO 205 colon 89.3%

O=C(/C=C/c1ccccc1)c1cccc(O)c1
inactive: NCI-H23 lung 96.7% | NCI-H226 lung 109% | NCI-H322M lung 113% | HOP-62 NSCLC 103% | NCI-H460 lung 110% | HOP-92 NSCLC 82.8% | NCI-H522 lung 116% | A549/ATCC NSCLC 86% | 786-0 renal 94.2% | COLO 205 colon 107%

COc1ccc(Nc2[nH]n3c(=O)cc(-c4ccccc4)nc3c2C(=O)Nc2ccc(C)cc2)c(OC)c1
inactive: NCI-H23 lung 88.7% | NCI-H226 lung 87.4% | NCI-H322M lung 81.5% | HOP-62 NSCLC 80.3% | NCI-H460 lung 111% | HOP-92 NSCLC 68.9% | NCI-H522 lung 78.2% | A549/ATCC NSCLC 88.7% | 786-0 renal 92.7% | COLO 205 colon 98%

Nc1cc2c(cc1C(=O)c1cccc(F)c1)OCCO2
inactive: NCI-H23 lung 95.4% | NCI-H226 lung 91.4% | NCI-H322M lung 98.5% | HOP-62 NSCLC 95% | NCI-H460 lung 104% | HOP-92 NSCLC 72.9% | NCI-H522 lung 87.3% | A549/ATCC NSCLC 91.6% | 786-0 renal 94% | COLO 205 colon 111%

Cc1ccc(S(=O)(=O)NCCCNc2cc(-c3cn(C(C)(C)C)nc3-c3cccc(O)c3)ccn2)cc1
inactive: NCI-H23 lung 77% | NCI-H226 lung 54.6% | NCI-H322M lung 87.9% | HOP-62 NSCLC 85.1% | NCI-H460 lung 29.9% | HOP-92 NSCLC 71% | NCI-H522 lung 53% | A549/ATCC NSCLC 59.6% | 786-0 renal 56.6%
active: COLO 205 colon 8.53%

C=COC(=O)CCCCCCCCC
inactive: NCI-H23 lung 108% | NCI-H226 lung 107% | NCI-H322M lung 102% | HOP-62 NSCLC 120% | NCI-H460 lung 106% | HOP-92 NSCLC 99% | NCI-H522 lung 85.9% | A549/ATCC NSCLC 108% | 786-0 renal 102% | COLO 205 colon 111%

NC1N=C(SCC(=O)N2CCN(c3cc4c(cc3F)c(=O)c(C(=O)O)cn4C3CC3)CC2)NC(=O)/C1=C/c1ccc(Cl)cc1 (stereo not given)
inactive: NCI-H23 lung 103% | NCI-H226 lung 106% | NCI-H322M lung 107% | HOP-62 NSCLC 103% | NCI-H460 lung 110% | HOP-92 NSCLC 114% | NCI-H522 lung 94.7% | A549/ATCC NSCLC 103% | 786-0 renal 103% | COLO 205 colon 115%

Cc1c(C(=O)/C=C/c2csc3ccccc23)[n+](=O)c2ccccc2n1[O-]
inactive: NCI-H23 lung 44.4% | NCI-H226 lung 78.1% | NCI-H322M lung 81.8% | HOP-62 NSCLC 98.7% | NCI-H460 lung 66.6% | HOP-92 NSCLC 43.9% | A549/ATCC NSCLC 61.7% | 786-0 renal 88.3% | COLO 205 colon 73.4%
active: NCI-H522 lung 6.66%

COc1cc(/C=C/C(=O)N2CCN(C(=O)/C=C/c3cc(OC)c(OC)c(OC)c3)CC2)cc(OC)c1OC
inactive: NCI-H23 lung 104% | NCI-H226 lung 100% | NCI-H322M lung 113% | HOP-62 NSCLC 102% | NCI-H460 lung 104% | HOP-92 NSCLC 99.7% | NCI-H522 lung 87.5% | A549/ATCC NSCLC 105% | 786-0 renal 96.8% | COLO 205 colon 109%

O=c1ccn(-c2ncnc3nc[nH]c23)cc1
inactive: NCI-H23 lung 92.1% | NCI-H226 lung 88.8% | NCI-H322M lung 97.5% | HOP-62 NSCLC 89.8% | NCI-H460 lung 113% | HOP-92 NSCLC 72.9% | NCI-H522 lung 80.4% | A549/ATCC NSCLC 35.8% | 786-0 renal 97.1% | COLO 205 colon 101%

Cc1ccc2nc(Cl)cc(=O)n2c1
inactive: NCI-H23 lung 107% | NCI-H226 lung 108% | NCI-H322M lung 116% | HOP-62 NSCLC 100% | NCI-H460 lung 113% | HOP-92 NSCLC 104% | NCI-H522 lung 116% | A549/ATCC NSCLC 113% | 786-0 renal 100% | COLO 205 colon 108%

O=C(c1c[nH]c(=O)c(-c2ccccc2)c1)c1ccccc1O
inactive: NCI-H23 lung 91.7% | NCI-H226 lung 88.7% | NCI-H322M lung 82.7% | HOP-62 NSCLC 86.3% | NCI-H460 lung 96.1% | HOP-92 NSCLC 70.2% | NCI-H522 lung 87.2% | A549/ATCC NSCLC 93.5% | 786-0 renal 88.2% | COLO 205 colon 98.1%

Source: PubChem BioAssay (NCI)
